Reference: PubChem BioAssay (EPA / NIEHS)
Inconclusive results are not listed. Activity calls are given as the source filed them. How the source made its calls: active means hit-call score of the fitted dose curve at least 0.9, where 1 is the maximum; inconclusive means response in the unintended direction; inactive means score below 0.9.

Columns and labels:
[1] = read-out: HMG-CoA synthase (HMGCS2), HMGCS2 (gene 3158); assay: CLD_HMGCS2_24hr: CellzDirect (CLD) Gene Expression Assay for HMG-CoA synthase (HMGCS2) at 24 hours (AID 2283691)
Summary of the method: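 qNPA with S1 nuclease digestion and chemiluminescent detection gave HMGCS2 transcript levels, fitted upward against 0.2% DMSO vehicle. Cultured human hepatocytes (two donors) received fresh compound daily and were harvested at 24 h; phase-contrast morphology flagged cytotoxicity.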

[2] = read-out: alkyl and aryl transferase (GSTA2), GSTA2 (gene 2939); assay: CLD_GSTA2_24hr: CellzDirect (CLD) Gene Expression Assay for alkyl and aryl transferase (GSTA2) at 24 hours (AID 2283693)
Summary of the method: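 GSTA2 transcript levels were quantified by quantitative nuclease protection assay in primary human hepatocytes 24 h after daily dosing with fresh solutions at multiple concentrations; 0.2% DMSO vehicle as baseline, cytotoxicity flagged morphologically.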

[3] = read-out: ABC Transporter (ABCB1), ABCB1 (gene 5243); assay: CLD_ABCB1_48hr: CellzDirect (CLD) Gene Expression Assay for ABC Transporter (ABCB1) at 48 hours (AID 2283695);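 on AC50: potency for induction meaning increase of mRNA over DMSO vehicle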
Summary of the method: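 ABCB1 mRNA was measured by quantitative nuclease protection assay (chemiluminescence) 48 h after dosing. Human hepatocyte cultures from two separate donors received fresh dosing solutions daily for two days, with 0.2% DMSO as vehicle. Positive-direction fit against DMSO.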

[4] = read-out: glucuronosyltransferase (UGT1A1), UGT1A1 (gene 54658); assay: CLD_UGT1A1_24hr: CellzDirect (CLD) Gene Expression Assay for glucuronosyltransferase (UGT1A1) at 24 hours (AID 2283696)
Summary of the method: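 UGT1A1 transcript induction was measured by quantitative nuclease protection assay (chemiluminescence) in human hepatocyte cultures 24 h after daily fresh dosing, with 0.2% DMSO as vehicle and baseline.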

[5] = read-out: ABC Transporter (ABCB11), ABCB11 (gene 8647); assay: CLD_ABCB11_48hr: CellzDirect (CLD) Gene Expression Assay for ABC Transporter (ABCB11) at 48 hours (AID 2283697)
Summary of the method: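 Induction of ABCB11 mRNA relative to 0.2% DMSO, measured at 48 h by qNPA chemiluminescence. Cultured human hepatocytes (two donors) received fresh dosing solutions at several concentrations on two consecutive days.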

[6] = read-out: Cytochrome P450 3A4 (Homo sapiens) (UniProt P08684); assay: CLD_CYP3A4_48hr: CellzDirect (CLD) Gene Expression Assay for xenobiotic metabolism (CYP3A4) at 48 hours (AID 2283698)
Summary of the method: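 CYP3A4 induction read by qNPA chemiluminescence after 48 h, with fresh dosing solutions on consecutive days, in cultured human hepatocytes (two donors). Vehicle 0.2% DMSO as baseline; microscopy-based cytotoxicity annotated yes/no alongside data.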

[7] = read-out: Cytochrome P450 2B6 (Homo sapiens) (UniProt P20813); assay: CLD_CYP2B6_48hr: CellzDirect (CLD) Gene Expression Assay for xenobiotic metabolism (CYP2B6) at 48 hours (AID 2283699);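 further: actives raise transcript level above DMSO so potency reflects induction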
Summary of the method: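 CYP2B6 transcript induction, read by quantitative nuclease protection (S1 digestion, chemiluminescent detection) 48 h after dosing, is fitted upward against 0.2% DMSO. Cultured human liver primary cells, two donor preparations, received fresh chemical daily over multiple concentrations.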

[8] = read-out: Glyceraldehyde-3-phosphate dehydrogenase (Homo sapiens) (UniProt P04406); assay: CLD_GAPDH_24hr: CellzDirect (CLD) Gene Expression Assay for Baseline Control (Glyceraldehyde 3-phosphate dehydrogenase) at 24 hours (AID 2283692)
Summary of the method: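 GAPDH baseline-control readout: qNPA chemiluminescent mRNA signal in human primary hepatocytes harvested 24 h after daily dosing, normalised to 0.2% DMSO with positive fitting direction; cytotoxicity annotated by phase-contrast morphology.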

[9] = read-out: sulfotransferase (SULT2A), SULT2A1 (gene 6822); assay: CLD_SULT2A_24hr: CellzDirect (CLD) Gene Expression Assay for sulfotransferase (SULT2A) at 24 hours (AID 2283694);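 on AC50: potency for increased SULT2A1 mRNA level as induction over DMSO baseline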
Summary of the method: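 mRNA is measured by qNPA: probe hybridisation, S1 nuclease digestion, chemiluminescence, in lysates from human primary hepatocytes harvested 24 h after daily dosing. Vehicle was 0.2% DMSO. Phase-contrast microscopy flagged cytotoxicity (yes/no).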

[10] = read-out: xenobiotic metabolism (CYP1A2), CYP1A2 (gene 1544); assay: CLD_CYP1A2_48hr: CellzDirect (CLD) Gene Expression Assay for xenobiotic metabolism (CYP1A2) at 48 hours (AID 2283703)
Summary of the method: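 Cytotoxicity was flagged yes/no from morphology, while CYP1A2 transcript induction was detected by qNPA chemiluminescence after a 48-hour exposure. Human primary hepatocyte cultures from separate donors received fresh dosing solutions daily over two days, with 0.2% DMSO as vehicle and baseline.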

Sequence of Glyceraldehyde-3-phosphate dehydrogenase (Homo sapiens) (P04406 whole entry, looked up): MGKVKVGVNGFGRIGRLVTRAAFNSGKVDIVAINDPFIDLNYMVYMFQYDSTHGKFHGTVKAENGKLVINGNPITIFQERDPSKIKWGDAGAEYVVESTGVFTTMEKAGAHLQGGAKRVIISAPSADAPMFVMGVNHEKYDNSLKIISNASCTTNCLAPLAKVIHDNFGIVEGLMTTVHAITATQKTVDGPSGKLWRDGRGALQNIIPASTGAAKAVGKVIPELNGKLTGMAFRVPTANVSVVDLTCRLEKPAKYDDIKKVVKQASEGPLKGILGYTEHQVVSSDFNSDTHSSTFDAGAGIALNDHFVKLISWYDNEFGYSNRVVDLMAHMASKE
Sequence of Cytochrome P450 3A4 (Homo sapiens) (P08684 whole entry, looked up): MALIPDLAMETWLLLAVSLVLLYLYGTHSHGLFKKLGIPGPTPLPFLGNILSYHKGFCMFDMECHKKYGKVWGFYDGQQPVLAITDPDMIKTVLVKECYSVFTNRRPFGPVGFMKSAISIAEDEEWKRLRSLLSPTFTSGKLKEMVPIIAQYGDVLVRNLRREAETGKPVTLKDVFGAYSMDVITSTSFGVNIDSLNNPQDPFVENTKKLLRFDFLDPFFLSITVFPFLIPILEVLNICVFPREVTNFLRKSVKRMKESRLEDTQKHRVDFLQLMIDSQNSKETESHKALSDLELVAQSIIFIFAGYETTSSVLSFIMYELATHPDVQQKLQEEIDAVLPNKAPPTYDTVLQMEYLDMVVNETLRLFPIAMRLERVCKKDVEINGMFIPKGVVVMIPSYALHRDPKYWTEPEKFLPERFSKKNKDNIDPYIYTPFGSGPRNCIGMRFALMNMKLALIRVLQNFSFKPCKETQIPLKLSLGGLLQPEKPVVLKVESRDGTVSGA

Cc1c(F)c(F)c(COC(=O)C2C(/C=C(\Cl)C(F)(F)F)C2(C)C)c(F)c1F (stereo not drawn)
outcome [1]: inactive | outcome [2]: inactive | outcome [3]: inactive | outcome [4]: inactive | outcome [5]: inactive | AC50 [6]: 20 µM (active) | AC50 [7]: 4.39 µM (active)

CCON=C(CC)C1=C(O)CC(c2c(C)cc(C)cc2C)CC1=O (stereo not drawn)
outcome [1]: inactive | outcome [8]: inactive | outcome [9]: inactive | outcome [3]: inactive | outcome [4]: inactive | outcome [5]: inactive | outcome [7]: inactive

C=CCC1=C(C)[C@@H](OC(=O)[C@@H]2[C@@H](C=C(C)C)C2(C)C)CC1=O
outcome [2]: inactive | outcome [9]: inactive | outcome [3]: inactive | AC50 [4]: 20 µM (active) | AC50 [7]: 4.38 µM (active)

CC1=C(C(=O)Nc2ccccc2)SCCO1
outcome [4]: inactive | outcome [6]: inactive | AC50 [7]: 20 µM (active)

Fc1ccc(Oc2ccnc3cc(Cl)cc(Cl)c23)cc1
outcome [2]: inactive | outcome [3]: inactive | outcome [4]: inactive | outcome [6]: inactive | outcome [7]: inactive

CCCN(CCC)c1c([N+](=O)[O-])cc(S(N)(=O)=O)cc1[N+](=O)[O-]
AC50 [9]: 20 µM (active) | outcome [3]: inactive | outcome [4]: inactive | AC50 [6]: 10 µM (active)

CCNc1nc(Cl)nc(NC(C)C)n1
outcome [2]: inactive | outcome [9]: inactive | outcome [3]: inactive | AC50 [4]: 6.52 µM (active) | AC50 [6]: 14.2 µM (active) | AC50 [7]: 3.97 µM (active)

CCNc1nc(Cl)nc(NCC)n1
outcome [2]: inactive | outcome [9]: inactive | outcome [4]: inactive | outcome [6]: inactive | AC50 [7]: 6.18 µM (active)

CCOc1cc(Oc2ccc(C(F)(F)F)cc2Cl)ccc1[N+](=O)[O-]
outcome [9]: inactive | outcome [3]: inactive | outcome [4]: inactive | AC50 [6]: 5.16 µM (active) | AC50 [7]: 1.83 µM (active)

CCOP(=S)(OCC)SCn1c(=O)oc2cc(Cl)ccc21
outcome [9]: inactive | outcome [4]: inactive | AC50 [6]: 4.1 µM (active) | AC50 [7]: 1.06 µM (active)

COC(=O)C=C(C)OP(=O)(OC)OC
outcome [8]: inactive | outcome [9]: inactive | outcome [3]: inactive | outcome [4]: inactive | outcome [5]: inactive | outcome [6]: inactive | AC50 [7]: 0.0004 µM (active)

CC(C)Oc1cc(-n2nc(C(C)(C)C)oc2=O)c(Cl)cc1Cl
outcome [9]: inactive | outcome [3]: inactive | outcome [4]: inactive | AC50 [6]: 1.9 µM (active) | AC50 [7]: 2.67 µM (active)

CCOC(=O)C(Cl)Cc1cc(-n2nc(C)n(C(F)F)c2=O)c(F)cc1Cl (stereo not drawn)
outcome [2]: inactive | outcome [9]: inactive | outcome [3]: inactive | outcome [4]: inactive | AC50 [6]: 4.77 µM (active) | AC50 [7]: 20 µM (active)

OC(c1ccc(Cl)cc1)(c1cncnc1)c1ccccc1Cl (stereo not drawn)
outcome [2]: inactive | outcome [9]: inactive | AC50 [3]: 17.2 µM (active) | outcome [4]: inactive | AC50 [6]: 0.443 µM (active) | AC50 [7]: 0.483 µM (active)

CON(C)C(=O)Nc1ccc(Cl)c(Cl)c1
outcome [6]: inactive | AC50 [7]: 1.31 µM (active)

CCCC1COC(Cn2cncn2)(c2ccc(Cl)cc2Cl)O1 (stereo not drawn)
outcome [9]: inactive | outcome [3]: inactive | outcome [4]: inactive | AC50 [6]: 2.06 µM (active) | AC50 [7]: 1.89 µM (active)

O=C(Nc1ccccc1)Nc1ccnc(Cl)c1
outcome [4]: inactive | AC50 [7]: 6.77 µM (active)

COc1nc(NC(C)C)nc(NC(C)C)n1
outcome [3]: inactive | outcome [4]: inactive | outcome [5]: inactive | AC50 [6]: 6.77 µM (active) | AC50 [7]: 5.98 µM (active)

CO/C=C(/C(=O)OC)c1ccccc1Oc1cc(Oc2ccccc2C#N)ncn1
outcome [2]: inactive | outcome [9]: inactive | AC50 [3]: 30.2 µM (active) | outcome [4]: inactive | AC50 [7]: 2.46 µM (active)

COc1ccc(C(c2ccc(OC)cc2)C(Cl)(Cl)Cl)cc1
outcome [2]: inactive | outcome [9]: inactive | outcome [3]: inactive | AC50 [4]: 20 µM (active) | AC50 [7]: 6.44 µM (active) | AC50 [10]: 8.31 µM (active)

CC1COC(Cn2cncn2)(c2ccc(Oc3ccc(Cl)cc3)cc2Cl)O1 (stereo not drawn)
outcome [2]: inactive | outcome [9]: inactive | outcome [3]: inactive | outcome [4]: inactive | outcome [6]: inactive | outcome [7]: inactive

COC(=O)N(OC)c1ccccc1COc1ccn(-c2ccc(Cl)cc2)n1
outcome [2]: inactive | outcome [9]: inactive | outcome [3]: inactive | outcome [4]: inactive | AC50 [5]: 35.7 µM (active) | outcome [7]: inactive

CC(C)(C)c1ccc(CSc2cnn(C(C)(C)C)c(=O)c2Cl)cc1
outcome [2]: inactive | AC50 [9]: 20 µM (active) | outcome [3]: inactive | outcome [4]: inactive | outcome [5]: inactive | outcome [6]: inactive | outcome [7]: inactive

CCc1nn(C)c(C(=O)NCc2ccc(C(C)(C)C)cc2)c1Cl
outcome [2]: inactive | AC50 [9]: 3.71 µM (active) | outcome [3]: inactive | AC50 [5]: 37 µM (active) | AC50 [6]: 20 µM (active) | AC50 [7]: 37.3 µM (active)

COc1cnc(OC)n2nc(NS(=O)(=O)c3c(OCC(F)F)cccc3C(F)(F)F)nc12
outcome [2]: inactive | outcome [9]: inactive | outcome [3]: inactive | outcome [4]: inactive | AC50 [6]: 20 µM (active) | outcome [7]: inactive

C#CCOS(=O)OC1CCCCC1Oc1ccc(C(C)(C)C)cc1 (stereo not drawn)
outcome [2]: inactive | outcome [9]: inactive | outcome [3]: inactive | outcome [4]: inactive | outcome [5]: inactive | AC50 [6]: 3.74 µM (active) | AC50 [7]: 2 µM (active) | AC50 [10]: 3.47 µM (active)

COP(N)(=O)SC (stereo not drawn)
outcome [8]: inactive | outcome [6]: inactive | outcome [10]: inactive

CNC(=O)ON=CC(C)(C)SC
outcome [2]: inactive | outcome [3]: inactive | outcome [4]: inactive | outcome [6]: inactive | outcome [7]: inactive

N#Cc1nn(-c2c(Cl)cc(C(F)(F)F)cc2Cl)c(N)c1S(=O)C(F)(F)F (stereo not drawn)
outcome [2]: inactive | AC50 [9]: 2.43 µM (active) | AC50 [3]: 4.65 µM (active) | outcome [4]: inactive | AC50 [6]: 1.1 µM (active) | AC50 [7]: 1.9 µM (active)
